Most compounds without a hit are left out; they make up all but 3.1% or so of the library.
SARS 3CLpro inh: SARS-CoV 3CLpro protease inhibition | AID 1706 | 290,000 tested, 0.14% active | recombinant SARS-CoV 3CLpro, quenched FRET peptide cleavage | inhibition, % at 6 µM; in the data active means inhibition above about 12%
Mtb FBA inh: inhibitors of M. tuberculosis fructose-bisphosphate aldolase. 360,000 tested, 2.3% active. purified M. tuberculosis FBA, fluorescence read-out. AID 588726. inhibition, % at 1 µM. P9WQA3; in the data active means inhibition above about 27%
FadD28 FP inh: inhibitors of Mycobacterium tuberculosis FadD28 bisubstrate binding; AID 588549; FadD28 bisubstrate probe binding, fluorescence polarization; inhibition, % at 12.5 µM; 360,000 tested, 0.22% active; in the data active means inhibition above about 8.5%, passing the limit was not always enough; inconclusive means no clear call, values can overlap the other calls
BioA inh-1: blocks M. tuberculosis BioA enzyme activity; 360,000 tested, 0.096% active; AID 602481; purified M. tuberculosis BioA enzyme, plate reader; inhibition, % at 9.99 µM; in the data active means inhibition above about 40%; inconclusive means no clear call, values can overlap the other calls
GDH-TPI counter: GDH-TPI coupled enzyme inhibition counter-screen; GDH-TPI coupled enzyme counterscreen, NADH absorbance; inhibition, % at 4.8 µM; 360,000 tested, 1.2% active; AID 588335; in the data active means inhibition above about 30%
BioA inh-2: inhibitors of Mycobacterium tuberculosis BioA enzyme; AID 651679; max activity, %; shares compounds with BioA inh-1; 310 tested, under 10 active; purified BioA enzyme, plate reader, dose response;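 further: top concentration of the dilution series was 10 µM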
Target sequence (P9WQ81 whole entry, looked up): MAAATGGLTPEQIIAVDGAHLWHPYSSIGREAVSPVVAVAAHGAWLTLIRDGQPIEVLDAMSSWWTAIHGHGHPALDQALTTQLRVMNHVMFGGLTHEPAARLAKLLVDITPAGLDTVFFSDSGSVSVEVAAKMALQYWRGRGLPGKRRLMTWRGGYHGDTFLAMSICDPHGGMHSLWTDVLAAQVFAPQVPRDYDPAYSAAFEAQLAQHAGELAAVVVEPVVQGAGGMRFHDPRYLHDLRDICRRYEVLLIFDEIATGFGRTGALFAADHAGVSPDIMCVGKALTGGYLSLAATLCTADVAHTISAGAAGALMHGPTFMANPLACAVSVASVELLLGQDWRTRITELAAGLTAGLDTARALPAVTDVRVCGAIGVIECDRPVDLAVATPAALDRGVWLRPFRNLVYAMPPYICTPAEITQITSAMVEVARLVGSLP
HepG2 tox 2: kills HepG2 cells | shares compounds with BioA inh-1 | HepG2 cytotoxicity, plate reader | max activity, % | 310 tested, under 10 active
NIH3T3 tox 5: cytotoxicity in NIH3T3 cells. AID 651900. plate reader. activity change, negative = cytotoxicity, % at 26 µM. shares compounds with BioA inh-1. 310 tested, under 10 active
Numbers stand for hits; . = inactive; ? = inconclusive; / = no result given. Unless noted, how the calls were made is not given here.

SMILES	SARS 3CLpro inh	Mtb FBA inh	FadD28 FP inh	BioA inh-1	GDH-TPI counter	BioA inh-2	HepG2 tox 2	NIH3T3 tox 5
O=C(C[C@@H]1CC[C@@H]2[C@H](COC[C@@H](O)CN2Cc2cccc(C(F)(F)F)c2)O1)NCCc1ccncc1	/	/	/	.	/	/	/	/
O=C1CN=C(c2ccc(F)cc2)c2oc3ccccc3c2N1	.	.	.	/	.	/	/	/
NNc1ncnc2sc3c(c12)CCC3	.	.	.	/	.	/	/	/
COc1ccc(C(=O)Nc2cccc(NC(=O)c3cccs3)c2)cc1	.	.	.	59	.	.	.	.
Cc1c(C(N)=O)sc(N)c1C(=O)OC(C)C	.	.	.	92	.	.	.	.
O=C(Nc1ccccc1)N1CCN(Cc2ccc3c(c2)OCO3)CC1	.	.	.	76	.	.	?	?
C[C@@H]1CCCCO[C@H](CN(C)Cc2ccc(C(=O)O)cc2)[C@H](C)CN([C@H](C)CO)C(=O)c2cc(NC(=O)c3ccncc3)ccc2O1	/	/	/	.	/	/	/	/
CNC(=O)C[C@H]1CC[C@@H]2[C@H](COC[C@@H](O)CN2C(=O)Nc2ccc(Cl)c(Cl)c2)O1	/	/	/	83	/	.	.	.
CN(C)C(=O)c1ccc(-c2ccc([C@@H]3[C@H]4CN(C(=O)C5CCCC5)CCCCN4[C@H]3CO)cc2)cc1	/	/	/	.	/	/	/	/
CC(C)CC#Cc1ccc2c(c1)O[C@@H](CN(C)S(C)(=O)=O)[C@H](C)CN([C@@H](C)CO)S2(=O)=O	/	/	/	.	/	/	/	/
CN1c2ccc(-c3cccc(F)c3)cc2[C@H]2[C@H](CCN2C(=O)c2ccncc2)[C@@H]1CO	/	/	/	69	/	.	.	.
C[C@H]1CCCCO[C@@H](CN(C)Cc2ccc3c(c2)OCO3)[C@@H](C)CN([C@@H](C)CO)C(=O)c2cc(NC(=O)CCC(F)(F)F)ccc2O1	/	/	/	.	/	/	/	/
Cc1c(NC(=O)c2cc3ccccc3o2)cccc1-n1cnnn1	/	.	.	46	.	.	.	.
N#Cc1ccc(CC(=O)c2ccccc2)[nH]c1=O	/	.	.	.	.	/	/	/
O=C(c1ccc(Br)s1)N1CCN(Cc2ccc3c(c2)OCO3)CC1	.	.	.	59	.	.	.	.
C[C@@H]1CN([C@@H](C)CO)C(=O)c2cc(C#Cc3cccnc3)cnc2O[C@@H]1CN(C)Cc1ccccc1	/	/	/	.	/	/	/	/
Cc1ccc(S(=O)(=O)N(C)C)cc1NC(=O)CSc1nncs1	/	.	.	51	.	.	.	.
CCN(CC)S(=O)(=O)c1ccc(NC(=O)c2ccc(Cl)nc2)cc1	.	.	.	52	.	.	.	.
CCCNC(=O)N[C@@H]1CC[C@@H](CC(=O)NC2CCCCC2)O[C@@H]1CO	/	/	/	.	/	/	/	/
COc1cc(/C=C/C(=O)Nc2cccnc2)cc(OC)c1OC	.	.	.	50	.	.	.	.
COc1cccc(NC(=O)N2C[C@H](O)COC[C@@H]3O[C@@H](CC(=O)N(C)C)CC[C@H]32)c1	/	/	/	99	/	.	.	.
CS(=O)(=O)Nc1ccc2c(c1)[C@@H]1C[C@H](CC(=O)NCc3ccc(Oc4ccccc4)cc3)O[C@@H](CO)[C@@H]1O2	/	/	/	.	/	/	/	/
CCOC(=O)c1c(N)sc(C(N)=O)c1C	.	.	.	58	.	.	.	.
Cc1c(NC(=O)c2ccc(S(=O)(=O)N(C)C)cc2)cccc1-n1cnnn1	/	.	/	.	.	/	/	/
COCCCn1c(=N)c(C(=O)NCc2ccc3c(c2)OCO3)cc2c(=O)n3ccccc3nc21	.	.	.	.	.	/	/	/
SMILES	SARS 3CLpro inh	Mtb FBA inh	FadD28 FP inh	BioA inh-1	GDH-TPI counter	BioA inh-2	HepG2 tox 2	NIH3T3 tox 5
COc1cc(C(=O)Nc2cccnc2)cc(OC)c1OC	.	.	.	80	.	.	.	.
Clc1ccc(-c2cccc3nccn23)c(Cl)c1	/	.	.	.	.	/	/	/
COc1ccc(N/C=C(\C#N)c2ccc(OCCCF)cc2)cc1	.	.	.	.	.	/	/	/
O=C(C[C@@H]1C[C@H]2c3cc(NC(=O)C4CCC4)ccc3O[C@H]2[C@@H](CO)O1)NCc1ccncc1	/	/	/	.	/	/	/	/
O=C(O)CN1C(=O)/C(=C\c2cc(Br)ccc2OCc2ccc([N+](=O)[O-])cc2)SC1=S	.	.	.	62	.	.	?	?
CCC(=O)NC(=S)Nc1cccc(-c2nc3ncccc3o2)c1	.	.	.	/	.	/	/	/
C[C@@H](C(=O)N1CCN(Cc2ccc3c(c2)OCO3)CC1)n1nnc2ccccc2c1=O	.	.	.	70	.	.	.	.
Cc1cccc(-c2nnc(SCC#N)n2-c2ccccc2)c1	.	.	.	44	.	.	.	.
